In PubChem BioAssay (NCI) one finds growth data, which are given here for 7 molecules.

Several values for one entry are separate records, joined by “and”; a condition that tells them apart may be missing. Identical values can stand only once. About 83,000 compounds went through this panel and 20% of them were active in at least one assay; those are over-represented in the sample as a whole.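 A percent growth of 40 corresponds to 60% growth inhibition; 0 means no net growth; -100 means all cells died. Active threshold: below 10.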 Activity calls are given as the source filed them.

Assay in all cases: NCI-60 one-dose screen, 48 h (100 = growth as untreated, 0 = no growth, -100 = all killed)
Assay [1] concerns SR leukemia. The note with it: 10 µM unless noted.
Assay [2] has as its system RPMI-8226 leukemia.
Assay [3] relates to OVCAR-8 ovarian. The note with it: 10 µM unless noted.
Assay [4] deals with OVCAR-5 ovarian.
The test system of assay [5] is OVCAR-4 ovarian.
Assay [6] deals with SK-OV-3 ovarian. To be noted: 10 µM unless noted.
Assay [7] relates to IGROV1 ovarian.
In assay [8] the test system is OVCAR-3 ovarian.
In assay [9] the test system is HS 578T breast. The note with it: 10 µM unless noted.
Assay [10] relates to NCI/ADR-RES ovarian. To be noted: 10 µM unless noted.
Assay [11] has as its system T-47D breast.
For assay [12], the system named is BT-549 breast.
Assay [13] has as its system MDA-MB-435 melanoma.
In assay [14] the test system is SW-620 colon.
The test system of assay [15] is MCF7 breast.
The subject of assay [16] is HCT-116 colon.
In assay [17] the test system is HCC-2998 colon.
For assay [18], the system named is KM12 colon.

With `CN=C(N)N/N=C(\C)c1ccc2c(c1)Cc1cc(/C(C)=N/NC(N)=NC)ccc1-2`, the growth in assay [1] is -23.3% (active); in [2] (10 µM unless noted), -1.58% (active); in assay [3] it was -53.5% (active); in [4] (10 µM unless noted) it was -44.4% (active); in assay [5] (10 µM unless noted) it was -69.1% (active); in assay [6], -80.8% (active). Also, the growth in [7] (10 µM unless noted) was 26.5% (inactive); in [8] (10 µM unless noted), -59.6% (active); in assay [9], -8.27% (active); in assay [10], 64.8% (inactive); in [11] (10 µM unless noted), -26% (active); in assay [12] (10 µM unless noted), 49.6% (inactive). Moreover, the growth was -59.7% (active) in [13] (10 µM unless noted); -14.8% (active) in [14] (10 µM unless noted); -38.3% (active) in assay [15] (10 µM); -23.5% (active) in [16] (10 µM unless noted); -78.7% (active) in [17] (10 µM unless noted); -20.3% (active) in assay [18] (10 µM unless noted).
Consider `Cn1c2ccccc2c2nnc(N/N=C/c3ccccn3)nc21`, for which the growth was 8.61% (active) in assay [1]; -14.2% (active) in assay [2] (10 µM unless noted); 23.9% (inactive) in assay [3]; 40.6% (inactive) in [4] (10 µM unless noted); 24.4% (inactive) in assay [5] (10 µM unless noted); -11.1% (active) in [6]. Also, the growth was 4.97% (active) in [7] (10 µM unless noted); 23.5% (inactive) in assay [8] (10 µM unless noted); 53.7% (inactive) in [9]; 6.51% (active) in assay [10]; 19.2% (inactive) in [11] (10 µM unless noted); -24.2% (active) in assay [12] (10 µM unless noted). The growth in [13] (10 µM unless noted) was 19.1% (inactive); in assay [14] (10 µM unless noted), 31.3% (inactive); in [15] (10 µM), 13.3% (inactive); in [16] (10 µM unless noted), 14.4% (inactive); in [17] (10 µM unless noted), 34.5% (inactive); in [18] (10 µM unless noted), 23% (inactive).
Regarding `O=C(O)c1ccc2c3c(ncnc13)-c1ccccc1C2=O`, the growth in assay [1] is 98.4% (inactive); in [2] (10 µM unless noted) it was 87.1% (inactive); in [3] it was 79.9% (inactive); in assay [4] (10 µM unless noted) it was 116% (inactive); in assay [5] (10 µM unless noted), 91.7% (inactive); in assay [6] it was 98% (inactive). The growth in assay [7] (10 µM unless noted) was 83.4% (inactive); in assay [8] (10 µM unless noted), 83.4% (inactive); in assay [9], 5.48% (active); in assay [10], 76.9% (inactive); in assay [11] (10 µM unless noted), 101% (inactive); in assay [12] (10 µM unless noted), 33.8% (inactive). The growth was -60% (active) in [13] (10 µM unless noted); 87.7% (inactive) in assay [14] (10 µM unless noted); 50.9% (inactive) in assay [15] (10 µM); 91.2% (inactive) in assay [16] (10 µM unless noted); -58.5% (active) in [17] (10 µM unless noted); 46.5% (inactive) in assay [18] (10 µM unless noted).
For the molecule `NC1=CC(=O)c2ccccc2C1=O`, the growth in assay [1] is 81.3% (inactive); in assay [2] (10 µM unless noted) it was 81.7% (inactive); in [3] it was 85.3% (inactive); in assay [4] (10 µM unless noted) it was 110% (inactive); in assay [5] (10 µM unless noted) it was 87.7% (inactive); in assay [6], 92.3% (inactive). In addition, the growth in [7] (10 µM unless noted) is 90.8% (inactive); in assay [8] (10 µM unless noted), 82.6% (inactive); in assay [9], 71.6% (inactive); in assay [10], 88.6% (inactive); in assay [11] (10 µM unless noted) it was 98% (inactive); in assay [12] (10 µM unless noted) it was 92.1% (inactive). Moreover, the growth in assay [13] (10 µM unless noted) is 8.66% (active); in assay [14] (10 µM unless noted), 107% (inactive); in [15] (10 µM) it was 54.5% (inactive); in assay [16] (10 µM unless noted), 80.8% (inactive); in assay [17] (10 µM unless noted), 90.4% (inactive); in [18] (10 µM unless noted), 79.3% (inactive).
As for `O=C1c2cccnc2-c2nccc3c2c1nc1cc(Br)ccc13`, the growth is -38.2% (active) and 17.6% (inactive) in assay [1]; -49.7% (active) and -22.2% (active) in assay [2] (10 µM unless noted); -41.9% (active) in assay [3]; 32.3% (inactive) and -53% (active) in [4] (10 µM unless noted); -54.2% (active) and -85.3% (active) in assay [5] (10 µM unless noted); -10.1% (active) and -96% (active) in [6]. The growth in assay [7] (10 µM unless noted) is -77.6% (active) and -77.5% (active); in assay [8] (10 µM unless noted), -83.1% (active) and -95.4% (active); in assay [9], -74% (active) and -32.9% (active); in [10], -50.7% (active) and -38.1% (active); in assay [11] (10 µM unless noted), -34.3% (active) and -63.8% (active); in assay [12] (10 µM unless noted), -73.9% (active) and -67.8% (active). For the same molecule, the growth in [13] (10 µM unless noted) was -68.4% (active) and -94.5% (active); in assay [14] (10 µM unless noted), -63.4% (active) and -74.8% (active); in assay [15] (10 µM), -41.9% (active) and -57.8% (active); in [16] (10 µM unless noted), -81.5% (active) and -68.7% (active); in assay [17] (10 µM unless noted), -100% (active) and -82.7% (active); in [18] (10 µM unless noted) it was -96.7% (active) and -76.7% (active).
`COc1ccc(-c2cscc2N)cc1`: the growth was 59.1% [100 µM] (inactive) in assay [1]; 88.7% (inactive) in assay [2] (10 µM); 23.7% (inactive) in [2] (100 µM); 87.5% (inactive) in [4] (10 µM); 78.9% (inactive) in [4] (100 µM); 103% (inactive) in [5] (10 µM). The growth in assay [5] (100 µM) was 45.3% (inactive); in assay [6], 80.2% [100 µM] (inactive); in [7] (10 µM), 91.1% (inactive); in assay [7] (100 µM), 58% (inactive); in assay [8] (10 µM), 112% (inactive); in assay [8] (100 µM), 40.9% (inactive). The growth was 60% (inactive) in assay [11] (10 µM); 17.3% (inactive) in [11] (100 µM); 69.5% (inactive) in assay [12] (10 µM); -32.7% (active) in assay [12] (100 µM); 79.1% (inactive) in assay [13] (10 µM); 30.4% (inactive) in assay [13] (100 µM). For the same molecule, the growth in [14] (10 µM) is 88.5% (inactive); in assay [14] (100 µM), 48.4% (inactive); in [15] (10 µM), 47.3% (inactive); in [15] (100 µM), 19.9% (inactive); in [16] (10 µM) it was 73.3% (inactive); in [16] (100 µM) it was 26.4% (inactive). Moreover, the growth in assay [17] (10 µM) is 80.1% (inactive); in [17] (100 µM) it was 39.6% (inactive); in assay [18] (10 µM), 69.6% (inactive); in assay [18] (100 µM), 21.1% (inactive).
As to `COC(=O)Nc1nc2ccc(C(=O)c3ccccc3)cc2[nH]1`, the growth is 19.8% (inactive) and 2.51% (active) in assay [1]; 45.5% (inactive) and -31.7% (active) in assay [2] (10 µM unless noted); 22% (inactive) and 20.6% (inactive) and 22.1% (inactive) in [3]; 20.7% (inactive) and 47.1% (inactive) in assay [4] (10 µM unless noted); 52.6% (inactive) and 72.1% (inactive) and 39.6% (inactive) in assay [5] (10 µM unless noted); 22.8% (inactive) and 28.9% (inactive) and 32.6% (inactive) in assay [6]. Besides, the growth in [7] (10 µM unless noted) is 43.2% (inactive) and 13.7% (inactive) and -39.8% (active); in [8] (10 µM unless noted) it was -50.1% (active) and -60.4% (active) and -59.4% (active); in assay [9], 35.5% (inactive) and 15.8% (inactive) and 21.6% (inactive); in assay [10], -28.8% (active) and 4.68% (active) and -3.41% (active); in assay [11] (10 µM unless noted), 36.8% (inactive) and 82.6% (inactive) and 77.2% (inactive); in assay [12] (10 µM unless noted) it was 63.9% (inactive) and 63% (inactive) and 51.4% (inactive). For the same molecule, the growth in assay [13] (10 µM unless noted) is -59.5% (active) and -46.6% (active) and -73% (active); in assay [14] (10 µM unless noted) it was 24.2% (inactive) and 25% (inactive) and 19.4% (inactive); in assay [15] (10 µM), 21.4% (inactive) and 18.4% (inactive) and 8.91% (active); in assay [16] (10 µM unless noted), 19.9% (inactive) and 9.73% (active) and 13.3% (inactive); in assay [17] (10 µM unless noted), 57.3% (inactive) and 2.48% (active) and 23.8% (inactive); in assay [18] (10 µM unless noted) it was 11.2% (inactive) and -7.2% (active) and 3.76% (active).
